Assay results from PubChem BioAssay AID1159580 (chemical genetic matrix, 2015).
Hit rate of the full screen: of about 5,500 compounds, about 2,000 (36%) were called active. About 18% were inconclusive and are not listed. Cut-off read from the data, not from the text of the source: active = normalized growth mostly below about 0.91 (no sharp cut-off); inconclusive = no clear call, values can overlap the other calls; inactive = mostly above about 0.92. The list shows a part of the results.

Assay: chemical genetic growth profiling, strain panel (AID 1159580);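 note: tested at 20 µM; growth read once vehicle control cultures reached saturation at 30 °C; 1 = growth at the plate median or of vehicle wells; lower values mean less growth of the strain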
Details: growth OD
[1] = S. cerevisiae deletion strains, locus YDL101C, strain DUN1, stronger effect = lower value
[2] = S. cerevisiae deletion strains, locus YHR030C, strain SLT2, stronger effect = lower value

Measured: normalized growth

O=C(Nc1cc(Cl)cc(Cl)c1)c1cc(Br)ccc1O
inactive: S. cerevisiae deletion strains, locus YAR019C, strain CDC15, stronger effect = lower value 0.944 | S. cerevisiae deletion strains, locus YBL105C, strain PKC1, stronger effect = lower value 0.958 | S. cerevisiae deletion strains, locus YBR135W, strain CKS1, stronger effect = lower value 0.946 | S. cerevisiae deletion strains, locus YBR136W, strain MEC1, stronger effect = lower value 0.949 | S. cerevisiae deletion strains, locus YBR160W, strain CDC28, stronger effect = lower value 0.955 | S. cerevisiae deletion strains, locus YDL017W, strain CDC7, stronger effect = lower value 0.942 | S. cerevisiae deletion strains, locus YDL028C, strain MPS1, stronger effect = lower value 0.955 | [1] 0.985 | S. cerevisiae deletion strains, locus YDL108W, strain KIN28, stronger effect = lower value 0.953 | S. cerevisiae deletion strains, locus YDL132W, strain cdc53, stronger effect = lower value 0.933 | S. cerevisiae deletion strains, locus YDL214C, strain PRR2, stronger effect = lower value 0.849 | S. cerevisiae deletion strains, locus YDR052C, strain DBF4, stronger effect = lower value 0.925 | S. cerevisiae deletion strains, locus YDR054C, strain cdc34, stronger effect = lower value 0.939 | S. cerevisiae deletion strains, locus YDR226W, strain ADK1, stronger effect = lower value 0.935 | S. cerevisiae deletion strains, locus YDR477W, strain SNF1, stronger effect = lower value 0.872 | S. cerevisiae deletion strains, locus YER123W, strain YCK3, stronger effect = lower value 0.774 | S. cerevisiae deletion strains, locus YER133W, strain GLC7, stronger effect = lower value 0.831 | S. cerevisiae deletion strains, locus YFL009W, strain cdc4, stronger effect = lower value 0.936 | S. cerevisiae deletion strains, locus YFL029C, strain CAK1, stronger effect = lower value 0.942 | S. cerevisiae deletion strains, locus YFR003C, strain YPI1, stronger effect = lower value 0.949 | S. cerevisiae deletion strains, locus YFR019W, strain FAB1, stronger effect = lower value 0.91 | S. cerevisiae deletion strains, locus YFR028C, strain CDC14, stronger effect = lower value 0.94 | S. cerevisiae deletion strains, locus YGR040W, strain KSS1, stronger effect = lower value 0.888 | S. cerevisiae deletion strains, locus YGR052W, strain FMP48, stronger effect = lower value 0.847 | S. cerevisiae deletion strains, locus YHR079C, strain IRE1, stronger effect = lower value 0.68 | S. cerevisiae deletion strains, locus YHR082C, strain KSP1, stronger effect = lower value 0.964 | S. cerevisiae deletion strains, locus YHR205W, strain SCH9, stronger effect = lower value 0.656 | S. cerevisiae deletion strains, locus YIL147C, strain SLN1, stronger effect = lower value 0.945 | S. cerevisiae deletion strains, locus YJL095W, strain BCK1, stronger effect = lower value 0.76 | S. cerevisiae deletion strains, locus YJL128C, strain PBS2, stronger effect = lower value 0.959 | S. cerevisiae deletion strains, locus YJR016C, strain ILV3, stronger effect = lower value 0.944 | S. cerevisiae deletion strains, locus YJR066W, strain TOR1 (second series), stronger effect = lower value 0.774 | S. cerevisiae deletion strains, locus YJR066W, strain TOR1, stronger effect = lower value 0.792 | S. cerevisiae deletion strains, locus YKL048C, strain ELM1, stronger effect = lower value 0.848 | S. cerevisiae deletion strains, locus YKL067W, strain YNK1, stronger effect = lower value 0.799 | S. cerevisiae deletion strains, locus YKL101W, strain HSL1, stronger effect = lower value 0.853 | S. cerevisiae deletion strains, locus YKL193C, strain SDS22, stronger effect = lower value 0.936 | S. cerevisiae deletion strains, locus YKL203C, strain TOR2, stronger effect = lower value 0.86 | S. cerevisiae deletion strains, locus YLR113W, strain HOG1, stronger effect = lower value 0.892 | S. cerevisiae deletion strains, locus YLR133W, strain CKI1, stronger effect = lower value 0.821 | S. cerevisiae deletion strains, locus YLR403W, strain SFP1, stronger effect = lower value 0.747 | S. cerevisiae deletion strains, locus YML070W, strain DAK1, stronger effect = lower value 0.872 | S. cerevisiae deletion strains, locus YMR001C, strain CDC5, stronger effect = lower value 0.941 | S. cerevisiae deletion strains, locus YMR205C, strain PFK2 (second series), stronger effect = lower value 0.858 | S. cerevisiae deletion strains, locus YMR277W, strain FCP1, stronger effect = lower value 0.945 | S. cerevisiae deletion strains, locus YNL006W, strain LST8, stronger effect = lower value 0.938 | S. cerevisiae deletion strains, locus YNL020C, strain ARK1, stronger effect = lower value 0.738 | S. cerevisiae deletion strains, locus YNL161W, strain CBK1, stronger effect = lower value 0.947 | S. cerevisiae deletion strains, locus YNL183C, strain NPR1, stronger effect = lower value 0.917 | S. cerevisiae deletion strains, locus YNL207W, strain RIO2, stronger effect = lower value 0.955 | S. cerevisiae deletion strains, locus YNL222W, strain SSU72, stronger effect = lower value 0.949 | S. cerevisiae deletion strains, locus YNL307C, strain MCK1 (second series), stronger effect = lower value 0.703 | S. cerevisiae deletion strains, locus YOL078W, strain AVO1, stronger effect = lower value 0.952 | S. cerevisiae deletion strains, locus YOL136C, strain PFK27, stronger effect = lower value 0.767 | S. cerevisiae deletion strains, locus YOR061W, strain CKA2, stronger effect = lower value 0.749 | S. cerevisiae deletion strains, locus YOR119C, strain RIO1, stronger effect = lower value 0.925 | S. cerevisiae deletion strains, locus YOR231W, strain MKK1, stronger effect = lower value 0.888 | S. cerevisiae deletion strains, locus YOR329C, strain SCD5, stronger effect = lower value 0.948 | S. cerevisiae deletion strains, locus YPL031C, strain PHO85, stronger effect = lower value 0.841 | S. cerevisiae deletion strains, locus YPL153C, strain RAD53, stronger effect = lower value 0.84 | S. cerevisiae deletion strains, locus YPL204W, strain HRR25, stronger effect = lower value 0.801 | S. cerevisiae deletion strains, locus YPL209C, strain IPL1, stronger effect = lower value 0.945 | S. cerevisiae deletion strains, locus YPL256C, strain CLN2, stronger effect = lower value 0.871 | S. cerevisiae deletion strains, locus YPR025C, strain CCL1, stronger effect = lower value 0.951 | S. cerevisiae deletion strains, locus YPR106W, strain ISR1, stronger effect = lower value 0.971 | S. cerevisiae deletion strains, locus YPR111W, strain DBF20, stronger effect = lower value 0.96 | S. cerevisiae deletion strains, strain NNK1, stronger effect = lower value 0.964 | S. cerevisiae deletion strains, strain TSCII, stronger effect = lower value 0.942
active: S. cerevisiae deletion strains, locus YGR092W, strain DBF2, stronger effect = lower value 0.405 | [2] 0.816 | S. cerevisiae deletion strains, locus YJL157C, strain FAR1, stronger effect = lower value 0.698

O=C(NNC(=O)c1ccc[nH]1)Nc1cc(Cl)cc(Cl)c1
inactive: S. cerevisiae deletion strains, locus YAL013W, strain DEP1, stronger effect = lower value 1.01 | S. cerevisiae deletion strains, locus YBR229C, strain ROT2, stronger effect = lower value 1 | [1] 0.991 | S. cerevisiae deletion strains, locus YDR150W, strain NUM1, stronger effect = lower value 0.994 | S. cerevisiae deletion strains, locus YEL061C, strain CIN8, stronger effect = lower value 0.996 | S. cerevisiae deletion strains, locus YGR078C, strain PAC10, stronger effect = lower value 1 | S. cerevisiae deletion strains, locus YGR229C, strain SMI1, stronger effect = lower value 1.02 | [2] 1.07 | S. cerevisiae deletion strains, locus YHR087W, strain rtc3, stronger effect = lower value 1.02 | S. cerevisiae deletion strains, locus YJR043C, strain POL32, stronger effect = lower value 1.01 | S. cerevisiae deletion strains, locus YJR075W, strain HOC1, stronger effect = lower value 1.01 | S. cerevisiae deletion strains, locus YKL190W, strain CNB1, stronger effect = lower value 1.01 | S. cerevisiae deletion strains, locus YLR039C, strain RIC1, stronger effect = lower value 1.05 | S. cerevisiae deletion strains, locus YLR058C, strain SHM2 (second series), stronger effect = lower value 1.01 | S. cerevisiae deletion strains, locus YLR085C, strain ARP6, stronger effect = lower value 1.04 | S. cerevisiae deletion strains, locus YLR262C, strain YPT6, stronger effect = lower value 1.03 | S. cerevisiae deletion strains, locus YML094W, strain GIM5, stronger effect = lower value 0.992 | S. cerevisiae deletion strains, locus YMR219W, strain ESC1, stronger effect = lower value 1 | S. cerevisiae deletion strains, locus YMR263W, strain SAP30, stronger effect = lower value 1.02 | S. cerevisiae deletion strains, locus YNL128W, strain TEP1, stronger effect = lower value 1.03 | S. cerevisiae deletion strains, locus YNL153C, strain GIM3, stronger effect = lower value 0.988 | S. cerevisiae deletion strains, locus YNL298W, strain CLA4 (second series), stronger effect = lower value 1.05 | S. cerevisiae deletion strains, locus YNL322C, strain KRE1, stronger effect = lower value 0.996 | S. cerevisiae deletion strains, locus YNR030W, strain Alg12, stronger effect = lower value 1.01 | S. cerevisiae deletion strains, locus YOL006C, strain TOP1, stronger effect = lower value 1.08 | S. cerevisiae deletion strains, locus YPL055C, strain LGE1, stronger effect = lower value 1.02 | S. cerevisiae deletion strains, locus YPL241C, strain CIN2, stronger effect = lower value 0.922 | S. cerevisiae deletion strains, locus YPR135W, strain CTF4, stronger effect = lower value 1 | S. cerevisiae strains, strain wild type, stronger effect = lower value 1.02
